This is part of a sample that, as a whole, favours compounds with a hit. Of some 83,000 tested, about 20% had one in any assay.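 Method: cells in 96-well plates; compound added at one concentration; 48 h incubation; percent growth measured; values under 10 scored active.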 Active and inactive are the calls of the source.
Experiments:
Test in all cases: NCI-60 one-dose screen, 48 h (100 = growth as untreated, 0 = no growth, -100 = all killed)
Settings in all cases: 10 µM unless noted
NCI-H226 lung = tested on: NCI-H226 lung
NCI-H322M lung = tested on: NCI-H322M lung
HOP-62 NSCLC = tested on: HOP-62 NSCLC
NCI-H460 lung = tested on: NCI-H460 lung
HOP-92 NSCLC = tested on: HOP-92 NSCLC
NCI-H522 lung = tested on: NCI-H522 lung
A549/ATCC NSCLC = tested on: A549/ATCC NSCLC
786-0 renal = tested on: 786-0 renal
COLO 205 colon = tested on: COLO 205 colon
DU-145 prostate = tested on: DU-145 prostate

Measured: growth

Nc1cc(-c2c[nH]c3ccc(F)cc23)nc2cc(-c3c[nH]c4ccc(F)cc34)nn12
inactive: NCI-H226 lung 97.4% | NCI-H322M lung 94.1% | HOP-62 NSCLC 101% | NCI-H460 lung 32.2% | HOP-92 NSCLC 83.5% | NCI-H522 lung 90.3% | A549/ATCC NSCLC 79.5% | 786-0 renal 66.3% | COLO 205 colon 118% | DU-145 prostate 72.7%

O=C(N/N=C/c1cccs1)c1[nH]c2ccc(Br)cc2c1-c1ccccc1
active: NCI-H460 lung 6.54% | NCI-H522 lung -43.9% | COLO 205 colon -67.6%
inactive: NCI-H226 lung 50.9% | NCI-H322M lung 44.7% | HOP-62 NSCLC 44.2% | HOP-92 NSCLC 39.9% | A549/ATCC NSCLC 23.1% | 786-0 renal 12% | DU-145 prostate 20.7%

CC(C)NC(=O)c1cc(-c2ccc(NC(=O)Nc3ccc(N4CCOCC4)c(C(F)(F)F)c3)cc2)nc2cccnc12
inactive: NCI-H226 lung 80% | NCI-H322M lung 91.2% | HOP-62 NSCLC 43.9% | NCI-H460 lung 55.2% | HOP-92 NSCLC 72.3% | NCI-H522 lung 87% | A549/ATCC NSCLC 62.4% | 786-0 renal 17% | COLO 205 colon 99.7% | DU-145 prostate 78.9%

CS(=O)(=O)c1ccc(-n2cc(/C=C/C(=O)c3ccc(NC(=O)CO[N+](=O)[O-])cc3)c(-c3ccc(Cl)cc3)n2)cc1
inactive: NCI-H226 lung 72.2% | NCI-H322M lung 97.1% | HOP-62 NSCLC 103% | NCI-H460 lung 106% | HOP-92 NSCLC 90.2% | NCI-H522 lung 103% | A549/ATCC NSCLC 91.8% | 786-0 renal 67.6% | COLO 205 colon 111% | DU-145 prostate 101%

CN(C)CCCOc1c2ccc(Cl)cc2nc2c1oc1ccccc12
inactive: A549/ATCC NSCLC 10%
active: NCI-H226 lung -0.673% | NCI-H322M lung -13.1% | HOP-62 NSCLC 7.02% | NCI-H460 lung 7.64% | HOP-92 NSCLC -4.3% | NCI-H522 lung -39.6% | 786-0 renal 6.22% | COLO 205 colon -59.3% | DU-145 prostate 5.28%

COC(=O)C1CCCN(S(=O)(=O)/N=C2\NC(=O)NC2=C(Cl)Cl)C1 (stereo not given)
inactive: NCI-H226 lung 105% | NCI-H322M lung 103% | HOP-62 NSCLC 118% | NCI-H460 lung 108% | HOP-92 NSCLC 110% | NCI-H522 lung 87.7% | A549/ATCC NSCLC 106% | 786-0 renal 102% | COLO 205 colon 112% | DU-145 prostate 112%

CCCCN1C(=O)/C(=c2\sc3n(c2=O)C2C(NN=3)N(CC)C(=O)N2CC)c2cc(Cl)ccc21 (stereo not given)
inactive: NCI-H226 lung 89.8% | NCI-H322M lung 96.3% | HOP-62 NSCLC 83.1% | NCI-H460 lung 78.5% | HOP-92 NSCLC 71.3% | NCI-H522 lung 46.5% | A549/ATCC NSCLC 89.3% | 786-0 renal 90.7% | COLO 205 colon 114% | DU-145 prostate 94.8%

O=C(CSc1nc2sc3c(c2c(=O)n1-c1ccc(Cl)cc1)CCCC3)N/N=C/c1ccc(F)cc1
inactive: NCI-H226 lung 113% | NCI-H322M lung 104% | HOP-62 NSCLC 105% | NCI-H460 lung 81.4% | HOP-92 NSCLC 97.3% | NCI-H522 lung 100% | A549/ATCC NSCLC 88.1% | 786-0 renal 98.9% | COLO 205 colon 117% | DU-145 prostate 82.1%

CCCC(=O)NC(c1cccc(N(C)C)c1)c1cc(C)c2cccnc2c1O (stereo not given)
inactive: NCI-H226 lung 65.4% | NCI-H322M lung 44.9% | HOP-62 NSCLC 44% | NCI-H460 lung 25.7% | HOP-92 NSCLC 64.2% | NCI-H522 lung 75.3% | A549/ATCC NSCLC 79.3% | 786-0 renal 56.6% | COLO 205 colon 88% | DU-145 prostate 66.2%

Cc1ccc(CNS(=O)(=O)/N=C2\NC(=O)NC2=C(Cl)Cl)cc1
active: HOP-92 NSCLC -1.1%
inactive: NCI-H226 lung 79.1% | NCI-H322M lung 99.9% | HOP-62 NSCLC 46.2% | NCI-H460 lung 75.3% | NCI-H522 lung 36.8% | A549/ATCC NSCLC 99.2% | 786-0 renal 36.6% | COLO 205 colon 113% | DU-145 prostate 32.6%

NS(=O)(=O)c1cccc(Nc2nc(SCC(=O)c3ccc(Br)cc3)nc3ccccc23)c1
inactive: NCI-H322M lung 97.6% | HOP-62 NSCLC 59.5% | NCI-H460 lung 38.5% | HOP-92 NSCLC 38.2% | NCI-H522 lung 40.8% | A549/ATCC NSCLC 60.3% | 786-0 renal 14.2% | COLO 205 colon 75.8% | DU-145 prostate 69.4%
active: NCI-H226 lung 4.97%

Oc1c(Cl)cc(Cl)c2ccc(CN3CCCCC3)nc12
inactive: NCI-H226 lung 48.6% | NCI-H322M lung 37.9% | HOP-62 NSCLC 48.1% | NCI-H460 lung 22.2% | HOP-92 NSCLC 48.6% | NCI-H522 lung 34% | A549/ATCC NSCLC 44.7% | 786-0 renal 36.1% | COLO 205 colon 79.9% | DU-145 prostate 44%

COc1cc(/C=C/C(=O)c2ccc(C(F)(F)F)cc2)ccc1Oc1nc(NCCO)nc(N2CCOCC2)n1
inactive: NCI-H226 lung 89.2% | NCI-H322M lung 101% | HOP-62 NSCLC 90.2% | NCI-H460 lung 98.7% | HOP-92 NSCLC 95% | NCI-H522 lung 86.8% | A549/ATCC NSCLC 91.6% | 786-0 renal 100% | COLO 205 colon 108% | DU-145 prostate 101%

Nc1ncc(-c2ccc3ncnc(N4CCc5cc(F)c(Cl)cc54)c3c2)cc1CO
active: NCI-H322M lung -2.33% | HOP-62 NSCLC 9.91% | NCI-H460 lung 6.98% | HOP-92 NSCLC -13.2% | NCI-H522 lung -18% | A549/ATCC NSCLC 3.94% | 786-0 renal 4.92% | COLO 205 colon -21.9%
inactive: NCI-H226 lung 18.9% | DU-145 prostate 11.3%

OC1CCN(CCCOc2c3ccc(Cl)cc3nc3c2oc2ccc(Cl)cc23)CC1
inactive: NCI-H322M lung 15% | HOP-62 NSCLC 41%
active: NCI-H226 lung 2.57% | NCI-H460 lung -75.2% | HOP-92 NSCLC 9.66% | NCI-H522 lung 9.65% | A549/ATCC NSCLC -52.9% | 786-0 renal -99% | COLO 205 colon -11.1% | DU-145 prostate -97.5%

C/C(=C(/c1ccc(Cl)cc1)c1ccc(OCCN)cc1)c1ccc(C)cc1
inactive: NCI-H226 lung 112% | NCI-H322M lung 103% | HOP-62 NSCLC 103% | NCI-H460 lung 100% | HOP-92 NSCLC 87.2% | NCI-H522 lung 99.4% | A549/ATCC NSCLC 97.7% | 786-0 renal 102% | COLO 205 colon 114% | DU-145 prostate 106%

C#C[C@]1(O)CC[C@H]2[C@@H]3CC=C4c5sc(-c6ccc(F)cn6)nc5CC[C@]4(C)[C@H]3CC[C@@]21C
active: 786-0 renal -62.5%
inactive: NCI-H226 lung 55.8% | NCI-H322M lung 65.4% | HOP-62 NSCLC 24.6% | NCI-H460 lung 10.4% | HOP-92 NSCLC 49.2% | NCI-H522 lung 56.9% | A549/ATCC NSCLC 37.2% | COLO 205 colon 92.2% | DU-145 prostate 47.3%

Cc1cc(C(=O)Nc2sc3c(c2C(N)=O)CCC(=O)C3)ccc1OCCN1CCCCC1
inactive: NCI-H226 lung 109% | NCI-H322M lung 111% | HOP-62 NSCLC 119% | NCI-H460 lung 99.4% | HOP-92 NSCLC 113% | NCI-H522 lung 90.8% | A549/ATCC NSCLC 81.1% | 786-0 renal 111% | COLO 205 colon 106% | DU-145 prostate 99.2%

Cn1c(SCC(=O)c2cccs2)nc2ccccc2c1=O
inactive: NCI-H226 lung 91.9% | NCI-H322M lung 102% | HOP-62 NSCLC 85.9% | NCI-H460 lung 98.7% | HOP-92 NSCLC 87.3% | NCI-H522 lung 87.8% | A549/ATCC NSCLC 99.6% | 786-0 renal 98.6% | COLO 205 colon 111% | DU-145 prostate 105%

CNC(=O)c1cc(-c2ccc(NC(=O)Nc3ccc(N4CCOCC4)c(C(F)(F)F)c3)cc2)nc2cccnc12
inactive: NCI-H226 lung 54.8% | NCI-H322M lung 71.7% | HOP-62 NSCLC 80.6% | NCI-H460 lung 23.9% | HOP-92 NSCLC 57.2% | NCI-H522 lung 65.5% | A549/ATCC NSCLC 51.6% | 786-0 renal 25.9% | COLO 205 colon 84.7% | DU-145 prostate 69.6%

CN(C)CCCOc1c2ccccc2nc2c1oc1ccc(Cl)cc12
active: NCI-H226 lung -6.99% | NCI-H322M lung -9.94% | NCI-H460 lung 4.37% | HOP-92 NSCLC 3.66% | NCI-H522 lung -57.1% | A549/ATCC NSCLC -2.75% | 786-0 renal 7.33% | COLO 205 colon -24.5% | DU-145 prostate -1.68%
inactive: HOP-62 NSCLC 14.2%

COc1ccc(C(=O)/C=C/c2ccc(Oc3nc(NCCO)nc(N4CCOCC4)n3)c(OC)c2)cc1
inactive: NCI-H226 lung 92.9% | NCI-H322M lung 96.6% | HOP-62 NSCLC 106% | NCI-H460 lung 79.8% | HOP-92 NSCLC 104% | NCI-H522 lung 66.4% | A549/ATCC NSCLC 103% | 786-0 renal 100% | COLO 205 colon 114% | DU-145 prostate 95%

Cn1cc(-c2cc(N)n3nc(-c4cn(C)c5ccc(Cl)cc45)cc3n2)c2cc(Cl)ccc21
inactive: NCI-H226 lung 111% | NCI-H322M lung 85.7% | HOP-62 NSCLC 102% | NCI-H460 lung 71.4% | HOP-92 NSCLC 95.3% | NCI-H522 lung 100% | A549/ATCC NSCLC 87.9% | 786-0 renal 99.4% | COLO 205 colon 119% | DU-145 prostate 71.4%

CC(=O)Oc1ccccc1C(=O)Nc1ccc(C(=O)/C=C/c2ccncc2)cc1
inactive: NCI-H226 lung 92.5% | NCI-H322M lung 78.3% | HOP-62 NSCLC 91.4% | NCI-H460 lung 45.8% | HOP-92 NSCLC 66.1% | NCI-H522 lung 71.8% | A549/ATCC NSCLC 56.5% | 786-0 renal 33.9% | COLO 205 colon 66% | DU-145 prostate 35.6%

CC(=O)Oc1ccccc1C(=O)Nc1ccc(C(=O)/C=C/c2cccs2)cc1
inactive: NCI-H226 lung 116% | NCI-H322M lung 106% | HOP-62 NSCLC 101% | NCI-H460 lung 116% | HOP-92 NSCLC 108% | NCI-H522 lung 102% | A549/ATCC NSCLC 104% | 786-0 renal 88.7% | COLO 205 colon 126% | DU-145 prostate 113%

N/C(=N\c1nc2c(Br)cccc2s1)C(Br)Br
active: NCI-H460 lung -20.4% | HOP-92 NSCLC -3.75% | NCI-H522 lung -75.1% | 786-0 renal -14.3% | COLO 205 colon 1.7% | DU-145 prostate -21.8%
inactive: NCI-H226 lung 48.9% | NCI-H322M lung 31.8% | HOP-62 NSCLC 39.8% | A549/ATCC NSCLC 21.8%

N/C(=N\c1nc2c(Cl)cc(Cl)cc2s1)C(Cl)(Cl)Cl
inactive: NCI-H226 lung 73.5% | HOP-62 NSCLC 20.1% | HOP-92 NSCLC 46.4% | NCI-H522 lung 82.4% | 786-0 renal 85.4%
active: NCI-H322M lung -55.6% | NCI-H460 lung -1.22% | A549/ATCC NSCLC -12.9% | COLO 205 colon -16% | DU-145 prostate -27.8%
